Screens from PubChem BioAssay.
Shown are actives, neighbours in structure and some others; about 11% of the full set was active somewhere.
HEK cytotox = kills HEK 293 cells; Potency, µM (top dose mostly 115 µM), without a hit: at the highest dose activity change, negative = cytotoxicity, hits mostly inhibitors; actives 6.6% (n = 94,000); HEK 293 viability, ATP luminescence (CellTiter-Glo), 48-72 h; AID 1345083; note: nearly all actives have a fitted effect of over 60% in size
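Luminescence from cellular ATP, measured with CellTiter-Glo, indicates HEK 293 viability. Cells plated at 250 cells/well are treated with compound for 48 or 72 hr at 37 degree Celsius before reagent addition.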
3T3 cytotox = cytotoxic compounds in NIH 3T3 cells | NIH 3T3 viability, CellTiter-Glo ATP luminescence, 48-72 h | Potency, µM (doses to about 96.7 µM), without a hit: at the highest dose activity change, negative = cytotoxicity, hits mostly inhibitors | actives 4.3% (n = 94,000) | AID 1345082; note: nearly all actives have a fitted effect of over 55% in size
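Mouse fibroblast NIH 3T3 cells, 400 per well, received compound via pintool and were incubated for 48 or 72 hr prior to CellTiter-Glo ATP luminescence measurement.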
NPR1 antag = antagonists of human natriuretic peptide receptor Npr1. P16066. HEK293 hNpr1 GloSensor cGMP, ANP-stimulated luminescence. Potency, µM (doses to about 46.3 µM), inactives show at the top dose activity change, negative = inhibition, actives largely listed as inhibitors. actives 1.6% (n = 76,000); calls by dose curve; note: nearly all actives have a fitted effect of over 60% in size
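HEK293 cells stably expressing human Npr1 and cGMP GloSensor pGS-40F, loaded 2 h with 2% GloSensor reagent, given compound 30 min at room temperature. Luminescence read before and 20 min after 0.1 nM hNppA.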
FLuc inh = Photinus pyralis luciferase inhibition. P08659. purified P. pyralis luciferase, luminescence, biochemical. Potency, µM (top dose mostly 115 µM), hits mostly inhibitors. actives 2.5% (n = 76,000); note: nearly all actives have a fitted effect of over 65% in size
Target sequence (P08659 whole entry, looked up): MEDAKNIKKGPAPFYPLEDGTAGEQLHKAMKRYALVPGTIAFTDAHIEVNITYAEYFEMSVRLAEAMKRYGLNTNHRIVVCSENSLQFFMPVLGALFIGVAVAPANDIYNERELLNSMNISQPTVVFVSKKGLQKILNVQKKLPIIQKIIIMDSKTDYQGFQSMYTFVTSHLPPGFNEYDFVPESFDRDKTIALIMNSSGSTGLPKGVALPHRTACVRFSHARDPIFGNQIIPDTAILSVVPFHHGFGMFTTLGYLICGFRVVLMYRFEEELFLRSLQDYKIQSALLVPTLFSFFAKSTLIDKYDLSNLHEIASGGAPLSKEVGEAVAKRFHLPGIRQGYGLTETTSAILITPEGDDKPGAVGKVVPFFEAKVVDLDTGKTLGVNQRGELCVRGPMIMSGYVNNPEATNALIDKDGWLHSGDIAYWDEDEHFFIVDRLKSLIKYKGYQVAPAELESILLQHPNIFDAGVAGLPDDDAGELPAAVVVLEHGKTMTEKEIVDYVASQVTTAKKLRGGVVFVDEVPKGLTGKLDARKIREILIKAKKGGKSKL
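Inhibitors were tested against purified firefly luciferase in a biochemical, low-substrate format (both substrates at 10uM) and luminescence measured with a CCD imager.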
Active calls of the source: *; i = inactive; ? = inconclusive; . = no result given; [ ] = another dose, or the depositor's remark. Unless noted, calls come from the whole dose curve; as a rule, active = well fitted curve in the direction sought with a large enough effect; inconclusive = small, poorly fitted or top-dose-only effect, or another doubt; inactive = no such curve, though single readings can be large; an effect the other way counts as inactive or inconclusive. % is set by controls: 0 for no effect and ±100 for the full control effect; potency is the fitted concentration of half-maximal effect.

SMILES	HEK cytotox	3T3 cytotox	NPR1 antag	FLuc inh
COCCNC(=O)[C@@H]1C[C@H](Oc2ccccc2)CN1C(=O)c1cccnc1C	i	-4.7%	0.2%	i
O=C(NC1CCCC1)N1CC(Oc2cccc(-c3nc(-c4ccccc4)no3)c2)C1	?	?	1.0%	i
Cc1ccsc1-c1[nH]nc2ncc(-c3ccccc3F)nc12	70.8µM*	?	-5.3%[70.6 µM]	i
Cc1ccc(-n2nc(-c3c(C)nc4scc(CC(=O)NC(C)C)n4c3=O)cc2C)cc1	-13.7%	-10.2%	-0.6%	i
O=C(C1CCCN(c2nc(-c3ccccc3)nc3c2CCC3)C1)N1CCNCC1 (stereo not drawn)	?	?	-0.1%	i
CC(C)NC(=O)c1nc2cccnc2n(C2CC2)c1=O	-0.5%[172 µM]	-25.7%[138 µM]	.	.
Cn1ncc2c(C(=O)NCc3cccc(F)c3)cc(-c3ccccc3F)nc21	44.7µM*	?	.	.
O=C(NCc1ccccc1F)c1ccc2c(c1)CN(C1CCC1)CCO2	?	-7.3%	0.2%	i
Cc1ccc(NC(=O)c2cc3n(n2)CC(c2ccc(Cl)cc2)OC3)cc1 (stereo not drawn)	?	?	?	i
C=CCNC(=O)c1coc(COc2ccc3c(c2)C(c2cccc(C)c2)N(C(=O)C2CC2)CC3)n1 (stereo not drawn)	35.5µM*	?	-15.2%	i
N#Cc1cccc(-c2ccnc(N[C@H]3CO[C@H]4[C@@H]3OC[C@H]4OC(=O)Nc3cccc(C(F)(F)F)c3)n2)c1	28.2µM*	-21.8%	?	i
Cc1ccc(NC(=O)C2CCN(C(=O)c3ncn4c3COC(c3ccc(F)cc3)C4)CC2)c(Cl)c1 (stereo not drawn)	0.3%	0.3%	-24.5%	25.1µM*
COc1ccc(Cl)cc1C(=O)N1CCC(Cc2nc(-c3cnccn3)no2)CC1	-14.4%	?	-1.9%	i
c1ccc(-c2ccc3ncc(Nc4ccc(N5CCOCC5)cc4)n3n2)cc1	?	?	2.2%[70.6 µM]	i
COc1ccc2nc([C@H]3CCN(Cc4ccncc4)C3)[nH]c2c1	-31.0%[172 µM]	-14.7%[138 µM]	1.1%[70.6 µM]	i
CSc1cccc(NC(=O)N[C@H]2CCN(C(=O)c3cccn3C)[C@@H]2C(=O)N[C@H](Cc2ccccc2)C(N)=O)c1	i	i	0.2%	i
COCCNC(=O)c1cc(-c2ccccc2C(F)(F)F)nc2c1cnn2C	-10.5%	-4.7%	.	.
CN1CC(=O)N(C2CCCNCC2)Cc2c(NC3CCCC3)ncnc21 (stereo not drawn)	-8.3%	-14.7%	.	.
O=C(Nc1ccc(Cl)cc1)NC1CCN(Cc2cccc(-c3cccs3)c2)CC1	20µM*	12.6µM*	.	.
COc1ccc(Cn2c(=O)c(C(=O)N3CCN(C(=O)c4ccc(OC)cc4)CC3)nc3cccnc32)cc1	-3.6%	-16.6%	.	.
Cc1ccccc1-c1[nH]nc2ncc(-c3ccccc3F)nc12	50.1µM*	?	-25.8%[70.6 µM]	i
O=C(NCc1ccccc1)c1ccccc1OC1CN(Cc2cccc(F)c2F)C1	?	20µM*	.	.
COC(=O)CNC(=O)C1CCCN(c2nccc(Nc3ccccc3F)n2)C1 (stereo not drawn)	-15.8%	-27.1%	.	.
CC1=C[C@@H](CN)[C@H](C(C)C)C[C@H]1Cc1nc2ccc(C)cc2[nH]1	44.7µM*	39.8µM*	-18.4%[70.6 µM]	i
COc1cc(Nc2nc(-c3ccccc3)no2)cc(OC)c1OC	?	?	-24.9%	31.6µM*
SMILES	HEK cytotox	3T3 cytotox	NPR1 antag	FLuc inh
COc1ccccc1-c1nccc2c(=O)cc(N3CCOCC3)oc12	?	25.1µM*	1.2%[70.6 µM]	i
CC1(C(=O)N2CCN(c3ccccn3)CC2)CCc2cnc(Nc3ccccc3)nc21 (stereo not drawn)	112µM*	?	-16.7%[70.6 µM]	i
Cc1nc(-c2ccccc2)n(CC(=O)Nc2ccc(F)c(Cl)c2)c(=O)c1CCO	39.8µM*	?	-26.7%	i
O=C(c1ccccc1F)N1CCCC(C(=O)N2CCC(N3CCOCC3=O)CC2)C1 (stereo not drawn)	-12.9%	-10.0%	.	.
Cn1c(CO[C@H]2CN(C(=O)c3cncnc3)C[C@H]2F)nc2ccccc21	2.7%[172 µM]	i	3.4%[70.6 µM]	i
N#Cc1cccc(CN(Cc2cccc(C#N)c2)[C@@H]2CO[C@H](CNC(=O)c3ccccc3)[C@H]2O)c1	79.4µM*	?	0.6%	i
COc1cccc(CCC(=O)N2CCCN(c3cc(-c4ccc(Cl)cc4)[nH]n3)CC2)c1	?	35.5µM*	?	i
O=C1CC2(CCN(Cc3ccc(F)cc3)CC2)Oc2ccccc2N1	?	-10.4%	4.3%	i
COc1cccc(-c2noc(Nc3cc(OC)c(OC)c(OC)c3)n2)c1	44.7µM*	?	6.6%	?
COc1ccc2nc([C@H]3CCN(CC(C)C)C3)[nH]c2c1	89.1µM*	112µM*	-14.3%[70.6 µM]	i
O=C([C@@H]1C[C@H](Oc2ccccc2)CN1C(=O)CC1CCCC1)N1CCCC1	i	31.6µM*	0.2%	i
COc1ccc(-c2cnc3n[nH]c(-c4sccc4C)c3n2)cc1OC	63.1µM*	?	-9.0%[70.6 µM]	i
COc1ccc(-c2cc(N3CCCN(C(=O)c4cccc(F)c4)CC3)n[nH]2)cc1	?	-8.4%	-0.7%	i
NCc1cccc(-c2ccc3c(c2)C(=O)N2CC[C@H](NC(=O)c4cccc(F)c4)[C@H]2C(=O)N3)c1	?	?	-6.4%	i
Cc1ccc(-c2c(C(=O)NCc3cccs3)nc3sccn23)cc1	?	-11.1%[138 µM]	.	.
COc1ccc2c(c1)CCN=C2C[C@H]1CN(C(=O)C(C)(C)C)CC[C@H]1CC(=O)O	112µM*	?	-9.7%[70.6 µM]	i
Cc1cc(C)cc(-c2ccc(CN3CCCC(NC(=O)c4ccc(Cl)nc4)C3)cc2)c1 (stereo not drawn)	?	-12.2%	.	.
O=C(NCCCn1ccc2ccccc21)C1CC(=O)N(C2CCCC2)C1 (stereo not drawn)	-0.8%	-3.2%	2.8%	i
Cc1ccc2oc([C@H]3CCN(C(=O)C4CC4)C3)nc2c1	?	-18.6%[174 µM]	5.1%[70.6 µM]	35.5µM*
O=C(c1ccc(-c2ncc3cnc(C4=CCOCC4)cn23)cc1)N1CCc2ccccc2C1	79.4µM*	?	-24.8%[70.6 µM]	i
Cc1cccc(CC(=O)N2CCCN(c3cc(-c4ccc(Cl)cc4)[nH]n3)CC2)c1	?	39.8µM*	?	i
C[C@H]1[C@@H]2[C@@H](O)C([C@H](C)C(=O)NCc3ccc(F)cc3)CC[C@@]2(C)CC[C@@H]1NC(=O)c1ccccc1 (stereo partly drawn)	39.8µM*	?	-1.6%	i
Cc1cccc(CN2CCCC3(Cc4ccccc4CNC3=O)C2)c1 (stereo not drawn)	-18.1%	-2.1%	.	.
Cc1cccc2c(C3CCN(S(=O)(=O)c4cc(F)c(F)cc4Cl)CC3)c[nH]c12	?	31.6µM*	-1.1%	i
Cc1noc(C)c1-c1cc2cc(CN3CCN(C)CC3)oc2c(NC2CCN(C)CC2)n1	?	89.1µM*	1.6%[70.6 µM]	i
CC(=O)N1CCC(c2nn(-c3ccc(F)cc3)c(=O)[nH]2)CC1	-22.1%[172 µM]	-20.5%[138 µM]	23.2%[70.6 µM]	i
COc1ccc(CC(=O)N2CCN(c3nccc(Nc4ccccc4Cl)n3)CC2)cc1	?	39.8µM*	.	.
